Pf Dd2 inh = P. falciparum Dd2 growth inhibitors, primary screen, SYBR Green fluorescence, single dose replicates; 72 h; active compounds read low; activity change, % at 10 µM; 2.3% of 94,000 active; AID 1159554, 2015; in the data active = activity change below about -80%; inconclusive = no clear call, values can overlap the other calls
T cruzi growth-1 = T. cruzi intracellular proliferation inhibitors, primary screen, cell-based, beta-gal Tulahuen parasites, NIH3T3 host, luminescence. T. cruzi beta-gal in NIH3T3, GalScreen luminescence, 90 h. inhibition, % at 8.34 µM. 5.9% of 77,000 active. AID 624255, 2012;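 active = mean inhibition above about 93%, with at least 55% of replicates each passing it, limit read from the data, passing the limit was not always enough; inconclusive = only one of those two conditions holds; inactive = neither condition holds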
C diff growth = C. difficile growth inhibitors, primary screen, HTS; Clostridium difficile clinical isolate growth, OD600, 24 h; active compounds read low; 0.25% of 86,000 active; growth activity, negative = inhibition, % at 16 µg/mL (by protocol);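 active = mean growth activity at or below -80% and every replicate also at or below -80%; inconclusive = mean at or below -80% but some replicate above -80%; inactive = mean growth activity above -80%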;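 also: 0% = DMSO wells and -100% = levofloxacin 16 µg/mL wells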
T cruzi growth-2 = T. cruzi intracellular proliferation inhibitors, confirmation, cell-based, NIH3T3 host, beta-gal parasite, luminescence, cherry-pick. 72% of 5,600 active. inhibition, % at 8.35 µM. shares compounds with T cruzi growth-1. T. cruzi beta-gal in NIH3T3, GalScreen luminescence, 90 h. AID 651739, 2012;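 active = mean replicate inhibition above about 95% and at least 55% of replicates individually reaching it, limit read from the data; inconclusive = only one of the two criteria is met; inactive = neither criterion is met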
T cruzi growth-3 = inhibitors of intracellular T. cruzi replication, confirmation, NIH3T3 host cells, beta-gal parasites, cherry-pick, set 2; 21% of 5,600 active; AID 651740, 2012; inhibition, % at 2.09 µM; shares compounds with T cruzi growth-1; T. cruzi beta-gal in NIH3T3, GalScreen luminescence, 90 h;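 active = mean inhibition above about 95%, with at least 55% of replicates also reaching it, limit read from the data; inconclusive = meets just one of the two conditions; inactive = meets neither condition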;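 also: plate controls were neutral control median for no effect and positive control median for full effect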
3T3 cytotox = cytotoxicity in mouse NIH/3T3 fibroblasts, confirmation, cytotoxicity control for T. cruzi proliferation inhibitor project, cell-based, cherry-pick, single point; shares compounds with T cruzi growth-1; NIH/3T3 viability, CellTiter-Glo ATP luminescence, 90 h; cytotoxicity (signal decrease), % at 8.35 µM; 14% of 5,600 active;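 active = mean signal decrease across replicates above about 35% based on untreated-well scatter, with enough replicates individually passing, limit read from the data; inconclusive = no rule stated though some were filed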;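 also: 0% = median of neutral control wells and 100% = median of positive control wells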
3T3 cytotox 2 = NIH/3T3 fibroblast cytotoxicity, confirmation, cytotoxicity control, cell-based, cherry-pick, single point, set 2. shares compounds with T cruzi growth-1. NIH/3T3 viability, CellTiter-Glo ATP luminescence, 90 h. inhibition, % at 24.9 µM. 56% of 5,600 active. AID 651744, 2012;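 active = mean loss of cell viability signal at or above a set limit, and enough replicates individually reaching it; inconclusive = meets only the mean limit or only the replicate share; inactive = meets neither condition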;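 also: 0% = median of neutral control wells and 100% = median of positive control wells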
The depositor's hits bear a star; ? = inconclusive; nt = no result shown. Hits are enriched below; roughly 6.7% of the tested compounds scored in any of these assays.

SMILES | Pf Dd2 inh | T cruzi growth-1 | C diff growth | T cruzi growth-2 | T cruzi growth-3 | 3T3 cytotox | 3T3 cytotox 2
CC(C)CC#Cc1ccc2c(c1)O[C@@H](CN(C)Cc1cncnc1)[C@H](C)CN([C@H](C)CO)S2(=O)=O | -34 | 52 | -11 | nt | nt | nt | nt
O=C(C[C@@H]1C[C@H]2c3cc(NS(=O)(=O)c4ccccc4)ccc3O[C@H]2[C@H](CO)O1)N1CCCCC1 | -42 | 104* | -2 | 59 | 36 | 24 | 40*
Cc1ccc(S(=O)(=O)N(C)C[C@@H]2OCCCC[C@H](C)Oc3ccc(N(C)C)cc3C(=O)N([C@@H](C)CO)C[C@@H]2C)cc1 | -10 | 58 | -2 | nt | nt | nt | nt
Cc1ccc(-c2ccc3c(c2)O[C@H](CN(C)Cc2ccncc2)[C@@H](C)CN([C@@H](C)CO)S3(=O)=O)cc1 | -51 | 124* | -35 | 103* | 104* | 69* | 103*
N#Cc1cccc(-c2ccc([C@@H]3[C@@H](CO)N4CCCCN(C(=O)Nc5ccc(F)cc5)C[C@H]34)cc2)c1 | -8 | 93 | 1 | nt | nt | nt | nt
C[C@H]1CN([C@@H](C)CO)C(=O)c2cc(C3=CCCC3)cnc2O[C@@H]1CN(C)C(=O)Nc1ccc(C(F)(F)F)cc1 | -54 | 82 | -1 | nt | nt | nt | nt
COCC#Cc1ccc([C@@H]2[C@H]3CN(C(=O)CN(C)C)CCCCN3[C@H]2CO)cc1 | 6 | 109* | -2 | ? | 13 | -12 | 6
CS(=O)(=O)N1[C@H](C#N)[C@H](c2ccc(C#CC3CCCC3)cc2)[C@@H]1CO | -24 | 99* | -4 | 103* | 89 | 20 | 35*
C[C@@H]1CN([C@@H](C)CO)C(=O)c2cc(NC(=O)NC3CCCCC3)ccc2O[C@H]1CN(C)Cc1ccc(-c2ccccc2)cc1 | 13 | 108* | 42 | 102* | -18 | 38* | 43*
C[C@@H]1CCCCO[C@H](CN(C)S(C)(=O)=O)[C@H](C)CN([C@@H](C)CO)C(=O)c2cc(NC(=O)CCC(F)(F)F)ccc2O1 | 19 | 27 | 2 | nt | nt | nt | nt
C[C@@H]1CN([C@H](C)CO)S(=O)(=O)c2ccc(-c3cncnc3)cc2O[C@H]1CN(C)Cc1cncnc1 | 35 | 29 | -2 | nt | nt | nt | nt
C[C@H](CO)N1C[C@H](C)[C@H](CN(C)CC2CC2)Oc2cc(-c3cccc(F)c3)ccc2S1(=O)=O | -38 | 10 | 4 | nt | nt | nt | nt
CCS(=O)(=O)N1CC2(C1)[C@@H](c1ccccc1)[C@@H](CO)N2Cc1ccc(F)cc1 | -12 | nt | 0 | nt | nt | nt | nt
C[C@H](CO)N1C[C@H](C)[C@@H](CN(C)C(=O)Nc2ccccc2)OCCCC[C@H](C)Oc2ccc(NC(=O)Nc3ccccc3)cc2C1=O | -20 | 102* | -3 | 107* | 8 | 23 | 5
CC(C)NC(=O)Nc1ccc2c(c1)C(=O)N([C@@H](C)CO)C[C@@H](C)[C@H](CN(C)C(=O)Nc1ccc(C(F)(F)F)cc1)OCCCC[C@@H](C)O2 | -29 | 102* | 0 | 102* | 9 | 14 | 7
COc1cccc(CNC(=O)C[C@H]2C=C[C@@H](NC(=O)C3CCC3)[C@@H](CO)O2)c1 | 31 | -35 | nt | nt | nt | nt | nt
N#C[C@@H]1[C@H](c2ccc(C3=CCCCC3)cc2)[C@H](CO)N1C(=O)NC1CCCCC1 | 17 | 107* | -6 | 104* | 70 | 30 | 44*
COc1ccc(S(=O)(=O)N(C)C[C@@H]2OCCCC[C@@H](C)Oc3ccc(NS(=O)(=O)c4ccccc4)cc3C(=O)N([C@H](C)CO)C[C@H]2C)cc1 | nt | 106* | -14 | 109* | 55 | 7 | 4
COCC(=O)Nc1ccc2c(c1)[C@H]1C[C@H](CC(=O)N3CCCCC3)O[C@@H](CO)[C@H]1O2 | 6 | 11 | 0 | nt | nt | nt | nt
COc1ccccc1-c1cccc(-c2nc(C(=O)Nc3nccs3)cc3c2[C@@H](CCO)N(C(C)=O)C3)c1 | -69 | nt | 5 | nt | nt | nt | nt
C[C@@H]1CCCCO[C@H](CN(C)C(=O)C2CCCCC2)[C@H](C)CN([C@@H](C)CO)C(=O)c2cc(NC(=O)Nc3cccc4ccccc34)ccc2O1 | -48 | ? | -6 | 105* | 80 | 11 | 22
C[C@@H]1CCCCO[C@H](CN(C)S(=O)(=O)c2cccs2)[C@H](C)CN([C@@H](C)CO)C(=O)c2cc(NS(=O)(=O)c3cn(C)cn3)ccc2O1 | 11 | nt | 0 | nt | nt | nt | nt
COc1cccc(CNC(=O)C[C@H]2CC[C@@H](NS(=O)(=O)c3ccccc3OC)[C@@H](CO)O2)c1 | 11 | 43 | -2 | nt | nt | nt | nt
COCC(=O)Nc1ccc2c(c1)[C@@H]1C[C@H](CC(=O)NCCc3ccccc3)O[C@H](CO)[C@@H]1O2 | 1 | -13 | -1 | nt | nt | nt | nt
C[C@@H]1CN([C@@H](C)CO)C(=O)c2cc(-c3ccccc3F)cnc2O[C@H]1CN(C)C(=O)CN(C)C | 7 | 3 | -1 | nt | nt | nt | nt
O=C(C1CCC1)N1C[C@@H]2N[C@H](C1)C2c1ccc(/C=C/c2ccccc2)cc1 (stereo partly drawn) | -77 | nt | 61 | nt | nt | nt | nt
C[C@H]1CN([C@@H](C)CO)C(=O)c2ccccc2-c2ccccc2CO[C@H]1CN(C)S(=O)(=O)c1ccc(F)cc1 | 76 | 0 | nt | nt | nt | nt | nt
COc1ccc(C#Cc2ccc([C@H]3[C@@H](CO)N4CCCCN(Cc5ccncc5)C[C@@H]34)cc2)cc1 | -53 | 66 | -4 | nt | nt | nt | nt
N#C[C@H]1[C@H](c2ccc(C3=CCCCC3)cc2)[C@@H](CO)N1S(=O)(=O)c1ccccc1 | -18 | 86 | 4 | nt | nt | nt | nt
